Where “and” joins values, the source holds several entries; their conditions need not be identical. Identical values can stand only once. Out of some 5,500 compounds screened, about 2,000 (36%) were called active. About 18% were inconclusive and are not listed. No stated cut-off is given here; in the data, active means normalized growth mostly below about 0.91 (no sharp cut-off); inconclusive means no clear call, values can overlap the other calls; inactive means mostly above about 0.92. Some of the results follow.
Assay: chemical genetic growth profiling, strain panel (AID 1159580);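 further: tested at 20 µM; growth read once vehicle control cultures reached saturation at 30 °C; 1 = growth at the plate median or of vehicle wells; lower values mean less growth of the strain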
Conditions: S. cerevisiae deletion strains, growth OD

Measured: normalized growth

O=c1c(O)cccc2cc(O)c(O)c(O)c12
inactive: locus YBR021W, strain FUR4, active compounds read low 0.921 | locus YDL005C, strain med2, active compounds read low 0.978 | locus YDL040C, strain nat1, active compounds read low 0.946 | locus YDR001C, strain nth1, active compounds read low 0.925 | locus YER110C, active compounds read low 1.02 | locus YGL227W, strain vid30, active compounds read low 0.954 | locus YGL240W, strain doc1, active compounds read low 0.968 | locus YHR094C, strain hxt1, active compounds read low 0.98 | locus YJL168C, strain set2, active compounds read low 0.966 | locus YKR091W, strain srl3, active compounds read low 0.939 | locus YLR102C, strain apc9, active compounds read low 1.02 | locus YMR078C, strain ctf18, active compounds read low 0.971 | locus YMR125W, strain sto1, active compounds read low 0.955 | locus YNL298W, strain CLA4, active compounds read low 0.969 | locus YNL307C, strain MCK1, active compounds read low 0.959 | locus YOL012C, strain htz1 0.272 | locus YOR136W, strain idh2, active compounds read low 0.925 | locus YOR316C, strain cot1, active compounds read low 1 | locus YPR119W, strain clb2, active compounds read low 1.01
active: locus YAL021C, strain ccr4, active compounds read low 0.082 | locus YAL026C, strain drs2, active compounds read low 0.425 | locus YAL030W, strain snc1, active compounds read low 0.884 | locus YBL061C, strain skt5, active compounds read low 0.798 | locus YBR009C, strain hhf1, active compounds read low 0.76 | locus YBR023C, strain chs3, active compounds read low 0.668 | locus YBR171W, strain sec66, active compounds read low 0.881 | locus YBR229C, strain ROT2, active compounds read low 0.844 | locus YBR231C, strain swc5, active compounds read low 0.623 | locus YBR279W, strain paf1, active compounds read low 0.856 | locus YCL011C, strain gbp2, active compounds read low 0.859 | locus YCL016C, strain dcc1, active compounds read low 0.858 | locus YCL029C, strain bik1, active compounds read low 0.443 | locus YCL061C, strain MRC1, active compounds read low 0.833 | locus YCL069W, strain vba3, active compounds read low 0.858 | locus YCR088W, strain abp1, active compounds read low 0.875 | locus YDL035C, strain GPR1, active compounds read low 0.678 | locus YDL074C, strain BRE1, active compounds read low 0.497 | locus YDL101C, strain DUN1, active compounds read low 0.457 | locus YDL185W, strain tfp1, active compounds read low 0.501 | locus YDL192W, strain arf1, active compounds read low 0.742 | locus YDR069C, strain doa4, active compounds read low 0.166 | locus YDR101C, strain arx1, active compounds read low 0.479 | locus YDR137W, strain rgp1, active compounds read low 0.126 | locus YDR159W, strain sac3, active compounds read low 0.149 | locus YDR162C, strain NBP2, active compounds read low 0.515 | locus YDR195W, strain ref2 0.692 | locus YDR297W, strain sur2, active compounds read low 0.877 | locus YDR318W, strain mcm21, active compounds read low 0.885 | locus YDR334W, strain swr1, active compounds read low 0.515 | locus YDR335W, strain msn5, active compounds read low 0.18 | locus YDR388W, active compounds read low 0.855 | locus YDR392W, strain spt3, active compounds read low 0.738 | locus YDR502C, strain sam2, active compounds read low 0.569 | locus YEL003W, strain gim4, active compounds read low 0.671 | locus YEL037C, strain rad23, active compounds read low 0.716 | locus YEL061C, strain CIN8 (second series), active compounds read low 0.878 | locus YER015W, strain faa2, active compounds read low 0.593 | locus YER016W, strain bim1, active compounds read low 0.904 | locus YER111C, strain swi4, active compounds read low 0.22 | locus YER155C, strain BEM2 (second series), active compounds read low 0.489 | locus YER155C, strain BEM2, active compounds read low 0.664 | locus YER167W, strain BCK2, active compounds read low 0.865 | locus YFR010W, strain ubp6, active compounds read low 0.509 | locus YGL078C, strain dbp3, active compounds read low 0.841 | locus YGL086W, strain mad1, active compounds read low 0.758 | locus YGL167C, strain pmr1, active compounds read low 0.757 | locus YGL173C, strain kem1, active compounds read low 0.497 | locus YGL248W, strain PDE1, active compounds read low 0.775 | locus YGL253W, strain hxk2, active compounds read low 0.71 | locus YGR135W, strain pre9, active compounds read low 0.822 | locus YGR252W, strain gcn5, active compounds read low 0.716 | locus YHR013C, strain ard1, active compounds read low 0.577 | locus YHR027C, strain rpn1, active compounds read low 0.554 | locus YHR030C, strain SLT2, active compounds read low 0.898 and 0.73 | locus YHR079C, strain IRE1 (second series), active compounds read low 0.182 | locus YHR079C, strain IRE1, active compounds read low 0.654 | locus YHR129C, strain ARP1, active compounds read low 0.693 | locus YHR142W, strain chs7, active compounds read low 0.536 | locus YHR200W, strain rpn10, active compounds read low 0.817 | locus YIL066C, strain RNR3, active compounds read low 0.768 | locus YIL073C, strain SPO22, active compounds read low 0.508 | locus YIL125W, strain kgd1, active compounds read low 0.783 | locus YIR030C, strain dcg1, active compounds read low 0.812 | locus YJL092W, strain hpr5, active compounds read low 0.9 | locus YJL095W, strain BCK1 (second series), active compounds read low 0.754 | locus YJL095W, strain BCK1, active compounds read low 0.105 and 0.759 | locus YJL115W, strain asf1, active compounds read low 0.894 | locus YJL129C, strain trk1, active compounds read low 0.547 | locus YJL134W, strain LCB3, active compounds read low 0.872 | locus YJL154C, strain vps35, active compounds read low 0.816 | locus YJL164C, strain tpk1, active compounds read low 0.714 | locus YJL166W, strain qcr8, active compounds read low 0.802 | locus YJL187C, strain SWE1 (second series), active compounds read low 0.22 | locus YJL187C, strain SWE1, active compounds read low 0.813 | locus YJR066W, strain TOR1, active compounds read low 0.684 | locus YJR075W, strain HOC1, active compounds read low 0.82 | locus YKL009W, strain mrt4, active compounds read low 0.345 | locus YKL068W, active compounds read low 0.928 | locus YKL085W, strain MDH1 (second series), active compounds read low 0.818 | locus YKL085W, strain MDH1, active compounds read low 0.818 | locus YKL160W, strain elf1, active compounds read low 0.853 | locus YKR001C, strain vps1, active compounds read low 0.818 | locus YKR026C, strain gcn3, active compounds read low 0.915 | locus YLL001W, strain dnm1, active compounds read low 0.699 | locus YLL026W, active compounds read low 0.841 | locus YLL041C, strain sdh2, active compounds read low 0.902 | locus YLR027C, strain aat2, active compounds read low 0.815 | locus YLR039C, strain RIC1, active compounds read low 0.481 | locus YLR058C, strain SHM2, active compounds read low 0.22 | locus YLR113W, strain HOG1, active compounds read low 0.51 | locus YLR221C, strain rsa3, active compounds read low 0.78 | locus YLR258W, strain gsy2, active compounds read low 0.83 | locus YLR262C, strain YPT6 (second series), active compounds read low 0.485 | locus YLR268W, strain sec22, active compounds read low 0.515 | locus YLR320W, strain mms22, active compounds read low 0.595 | locus YLR330W, strain CHS5, active compounds read low 0.852 | locus YLR342W, strain FKS1 (second series), active compounds read low 0.564 | locus YLR342W, strain FKS1, active compounds read low 0.764 | locus YLR357W, strain rsc2, active compounds read low 0.632 | locus YLR370C, strain arc18, active compounds read low 0.656 | locus YLR371W, strain rom2, active compounds read low 0.746 | locus YLR384C, strain iki3, active compounds read low 0.799 | locus YLR418C, strain cdc73, active compounds read low 0.458 | locus YML016C, strain PPZ1, active compounds read low 0.583 | locus YML032C, strain rad52, active compounds read low 0.522 | locus YML120C, strain ndi1, active compounds read low 0.0997 | locus YML124C, strain tub3, active compounds read low 0.839 | locus YMR058W, strain fet3, active compounds read low 0.179 | locus YMR129W, active compounds read low 0.919 | locus YMR205C, strain PFK2, active compounds read low 0.511 | locus YMR223W, strain ubp8, active compounds read low 0.838 | locus YMR231W, strain pep5, active compounds read low 0.183 | locus YMR307W, strain GAS1, active compounds read low 0.586 | locus YNL067W, strain RPL9B, active compounds read low 0.699 | locus YNL071W, strain lat1, active compounds read low 0.833 | locus YNL153C, strain GIM3, active compounds read low 0.511 | locus YNL183C, strain NPR1, active compounds read low 0.66 | locus YNL209W, strain ssb2, active compounds read low 0.398 | locus YNL233W, strain BNI4, active compounds read low 0.741 | locus YNL248C, strain rpa49, active compounds read low 0.811 | locus YNL250W, strain rad50, active compounds read low 0.76 | locus YNL271C, strain bni1, active compounds read low 0.841 | locus YNL322C, strain KRE1 (second series), active compounds read low 0.237 | locus YNR049C, strain mso1, active compounds read low 0.898 | locus YNR052C, strain pop2, active compounds read low 0.185 | locus YOL006C, strain TOP1, active compounds read low 0.423 | locus YOL147C, strain pex11, active compounds read low 0.689 | locus YOR001W, strain rrp6, active compounds read low 0.686 | locus YOR061W, strain CKA2, active compounds read low 0.734 | locus YOR069W, strain VPS5, active compounds read low 0.775 | locus YOR070C, strain gyp1, active compounds read low 0.901 | locus YOR080W, strain dia2, active compounds read low 0.553 | locus YOR083W, strain WHI5, active compounds read low 0.737 | locus YOR106W, strain vam3, active compounds read low 0.367 | locus YOR144C, strain elg1, active compounds read low 0.545 | locus YOR184W, strain ser1, active compounds read low 0.636 | locus YOR231W, strain MKK1, active compounds read low 0.665 | locus YOR265W, strain rbl2, active compounds read low 0.871 | locus YOR270C, strain vph1, active compounds read low 0.16 | locus YOR290C, strain snf2, active compounds read low 0.105 | locus YPL051W, strain arl3, active compounds read low 0.525 | locus YPL078C, strain atp4, active compounds read low 0.284 | locus YPL106C, strain sse1, active compounds read low 0.747 | locus YPL240C, strain hsp82, active compounds read low 0.864 | locus YPL241C, strain CIN2, active compounds read low 0.841 | locus YPL256C, strain CLN2, active compounds read low 0.601 | locus YPR141C, strain kar3, active compounds read low 0.607 | locus YPR163C, strain tif3, active compounds read low 0.884 | locus YPR167C, strain met16, active compounds read low 0.871 | strain wtn01, active compounds read low 0.761

— PubChem BioAssay AID1159580 (chemical genetic matrix, 2015)
